Drawing on PubChem BioAssay, this text covers composite z-score for 35 compounds.

For this assay, the target named is Torsin-1A-interacting protein 1 (Homo sapiens) (UniProt Q5JTV8). In words: LAP1 binders from COS7 cell lysate, primary screen, small-molecule microarray, 635/667 nm fluorescence (AID 1116). Conditions: COS7-hLAP1 lysate binding, 635 nm fluorescence, higher = more signal.
Torsin-1A-interacting protein 1 (Homo sapiens), sequence (Q5JTV8 whole entry, looked up): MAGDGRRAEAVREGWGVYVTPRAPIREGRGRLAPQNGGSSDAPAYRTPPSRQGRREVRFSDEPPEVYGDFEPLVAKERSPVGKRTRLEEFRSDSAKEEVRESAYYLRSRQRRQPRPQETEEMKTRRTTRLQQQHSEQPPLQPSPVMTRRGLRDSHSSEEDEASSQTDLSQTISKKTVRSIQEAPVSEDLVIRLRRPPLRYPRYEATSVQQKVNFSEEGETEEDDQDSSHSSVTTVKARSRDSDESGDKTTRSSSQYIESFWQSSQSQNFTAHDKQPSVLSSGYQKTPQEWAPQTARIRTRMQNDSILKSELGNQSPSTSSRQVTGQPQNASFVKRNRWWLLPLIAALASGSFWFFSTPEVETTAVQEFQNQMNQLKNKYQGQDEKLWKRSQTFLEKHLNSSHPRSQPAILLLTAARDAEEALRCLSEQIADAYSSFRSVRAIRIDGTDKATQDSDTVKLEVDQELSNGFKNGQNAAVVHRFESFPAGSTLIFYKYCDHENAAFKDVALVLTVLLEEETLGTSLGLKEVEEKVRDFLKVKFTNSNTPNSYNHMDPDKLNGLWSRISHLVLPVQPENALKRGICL
As for `CO[C@H]1O[C@H](CO)[C@@H](OC(=O)Nc2ccc3c(c2)OCO3)[C@H](OC(=O)Nc2ccc3c(c2)OCO3)[C@@H]1OC(=O)Nc1ccc2c(c1)OCO2`, the composite z-score is 1.25.
In turn, `CCOC(=O)C[C@H]1[C@H](OC(=O)c2ccccc2-c2ccccc2)[C@@H](NC(=O)c2ccc3ccccc3c2)c2cc(OCCCO)ccc2N1C(=O)c1ccccc1` came in with a composite z-score of 0.228.
With `CC(C)[Si]1(C(C)C)OCc2cc(-c3ccc(-c4ccc(Cl)c(Cl)c4)o3)nc(-c3ccccc3)c21` the figure was -1.16.
With `COc1ccc([C@H]2OC[C@@H]3C[C@H](Cc4ccccc4)C(=O)N32)cc1` the figure was 0.373; with `COC(=O)C(CC#Cc1ccc2c(c1)[C@]1(C(=O)N2)[C@H](c2ccc(O)cc2)N2[C@H](c3ccccc3)[C@H](c3ccccc3)OC(=O)[C@H]2[C@@H]1C(=O)NC[C@H](O)c1ccccc1)C(=O)OC`, 1.24.
With `CC(=O)N1CC2(CC2)CC1c1ccccc1` (stereo not given) the figure was 0.791; with `COc1ccc([Si](C)(C)[C@@H]2[C@@H](CC(=O)N3CCC[C@H]3CO)O[C@]3(C(=O)N(Cc4cccc(N5C(=O)COc6ccccc65)c4)c4ccccc43)[C@H]2C)cc1`, 1.41.
In turn, `O=c1cccc(-c2ccc([N+](=O)[O-])cc2)o1` had a composite z-score of 1.11.
With `N[C@@H](Cc1ccccc1)C(=O)NCc1cn(Cc2ccccc2)nn1` the figure was 0.775; with `O=C1C2C=CC(C(O)c3cccc(O)c3)N(Nc3ccc([N+](=O)[O-])cc3)C2C(=O)N1c1ccccc1` (stereo not given), 0.26.
With `CC(C)c1ccc(NN2C(C(O)c3ccc(F)cc3)C=CC3C(=O)N(c4ccccc4)C(=O)C32)cc1` (stereo not given) the figure was 0.305; with `C=CC[C@@H](OC(=O)Nc1ccc(SC)cc1)c1ccc(O)c(F)c1`, 0.958.
With `COc1cc2c(cc1O)C(C1CC1)N(C)CC2` (stereo not given) the figure was -0.431; with `O=C1CS(=O)(=O)C(c2cccc([N+](=O)[O-])c2)N1c1ccccc1` (stereo not given), 1.49; with `COC(=O)[C@@H]1N=C(c2ccc(OCCCO)cc2)O[C@@H]1c1ccccc1`, -0.992.
`O=C1NC(=O)C2C1C=CC(C(O)c1ccco1)N2Nc1ccc(Cl)cc1Cl` (stereo not given): the composite z-score is 0.478.
With `COc1ccc([Si](C)(C)[C@@H]2[C@@H](CCO)O[C@]3(C(=O)N(Cc4cccc(NC(=O)[C@H](C)O)c4)c4ccccc43)[C@H]2C)cc1` the figure was 0.999; with `CCCN1C(=O)[C@]2(Cc3ccccc31)N=C(c1ccc(OCCCO)cc1)O[C@@H]2c1ccccc1`, 0.414; with `CN(C)C(=O)[C@@]1(Cc2ccccc2)N=C(c2ccc(OCCCO)cc2)O[C@H]1c1ccccc1`, 1.44.
With `COCCOC(=O)N1C(=O)[C@@]2(c3cc(C#CC4(O)CCCCCC4)ccc31)[C@H](c1ccc(O)cc1)N1[C@H](c3ccccc3)[C@H](c3ccccc3)OC(=O)[C@H]1[C@@H]2C(=O)N1CCN(c2ncccn2)CC1` the figure was 1.21.
With `COc1ccc(CCNC(=O)[C@@]2(Cc3ccccc3I)c3ccccc3C(=O)N(C3CCCCC3)[C@H]2c2ccc(CO)cc2)cc1` the figure was 0.0805; with `CCOC(=O)C=Cc1cccc(C)c1O`, 0.0897; with `C=CCC(OC(C)=O)[C@@H]1[C@@H](N(Cc2ccc(-c3cccc(C(F)(F)F)c3)o2)C(=O)Cc2ccc(OC)cc2)c2cc(OCCCO)ccc2N1C(=O)c1ccc(-c2ccccc2)cc1` (stereo not given in full), -0.205.
Compound `O=C1[C@H]2C=C(I)[C@H](C[C@@H]2OCCOCCO)[C@@]12CO2` returned a composite z-score of 0.269.
With `C#Cc1cc2ccccc2oc1=O` the figure was -0.402; with `O=C(Cc1ccccc1)[C@H]1C2C=CCCC(c3ccccc3)=C2CN1Cc1ccccc1` (stereo not given in full), 0.163; with `O=C1O[C@@H](c2ccccc2)[C@@H](c2ccccc2)N2[C@@H](c3ccc(OCCO)cc3)[C@]3(C(=O)Nc4ccc(C#CC5=CCCCC5)cc43)[C@@H](C(=O)NC[C@H](O)c3ccccc3)[C@H]12`, 1.12.
With `COc1cc2c(cc1O)C(C1CC1)N(Cc1cccc(OC(F)(F)F)c1)CC2` (stereo not given) the figure was 0.108; with `[N-]=[N+]=NCc1ccccc1[C@@H]1OC(c2ccc(OCCCO)cc2)=N[C@]1(CCS(=O)(=O)c1ccccc1)C(=O)O`, 0.953.
With `[N-]=[N+]=NCc1ccccc1[C@H]1OC(c2ccc(OCCCO)cc2)=N[C@@]1(Cc1ccccc1N=[N+]=[N-])C(=O)NCC(O)CO` (stereo not given in full) the figure was 1.48; with `COCCOC(=O)N1C(=O)[C@@]2(c3ccccc31)[C@H](C(=O)NC[C@H](O)c1ccccc1)[C@H]1C(=O)O[C@H](c3ccccc3)[C@H](c3ccccc3)N1[C@@H]2c1ccc(O)cc1`, 1.21.
For `O=C1OCCC/C=C\[C@H]2OC34C=CCN(c5ccc6ccccc6c5)C(=O)[C@H]3N(CCO)C(=O)[C@@H]4C12` (stereo not given in full), the composite z-score was -0.399.
With `CCOC(=O)C[C@H]1[C@H](OC(=O)Cc2ccc3c(c2)OCO3)[C@@H](NC(=O)c2ccc3ccccc3n2)c2cc(OCCCO)ccc2N1C(=O)c1ccc2ccccc2n1` the figure was 0.0995.
Regarding `CC[C@@H]1C=C(C(=O)O)[C@H](c2ccccc2)N1S(=O)(=O)c1ccc(C)cc1`, the composite z-score came to 0.599.
With `CC(C)N1C(=O)C[C@@](C(=O)O)(c2ccc([N+](=O)[O-])cc2)[C@H]1c1ccc(CO)cc1` the figure was 0.335.
